Results reported in PubChem BioAssay (NCI).
About 79,000 compounds went through this panel and 15% of them were active in at least one assay; those are over-represented in the sample as a whole. Unmarked numbers belong to inactive results. Calls of active or inactive are those of the source. No stated cut-off is given here; in the data, active means growth inhibition above about 70%; inactive means the rest.

Legend:
[1] = NCI Yeast Anticancer Drug Screen. Data for the rad50 strain (AID 155);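 further: 0% = growth of vehicle-only cultures of the same strain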; conditions: S. cerevisiae rad50 strain growth inhibition; at 50.0 µM; hits give high values
Method in brief: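 Relative growth inhibition (compound vs vehicle) was measured in yeast with a defined repair-gene alteration.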

[2] = NCI Yeast Anticancer Drug Screen. Data for the mec2-1 strain (AID 157); conditions: S. cerevisiae mec2-1 strain, at 50.0 µM, hits give high values
Method in brief: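 Yeast mec2-1 mutant treated with compound. Readout: growth inhibition vs vehicle controls.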

[3] = NCI Yeast Anticancer Drug Screen. Data for the sgs1 mgt1 strain (AID 161);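 further: 0% = growth of cultures given vehicle only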; conditions: S. cerevisiae sgs1 mgt1 strain, at 50.0 µM, hits give high values
Method in brief: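 Mutant yeast exposed to compound; growth scored against vehicle-only wells.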

[4] = NCI Yeast Anticancer Drug Screen. Data for the cln2 rad14 strain (AID 165);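 further: 0% = growth equal to vehicle treated cultures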; conditions: S. cerevisiae cln2 rad14 strain, at 50.0 µM, hits give high values
Method in brief: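 cln2 rad14 yeast strain; compound exposure; growth inhibition read vs vehicle controls.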

[5] = NCI Yeast Anticancer Drug Screen. Data for the bub3 strain (AID 167); conditions: S. cerevisiae bub3 mutant strain, at 50.0 µM, hits give high values
Method in brief: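 Screening used yeast with an engineered genetic alteration affecting cell cycle control. Compound-exposed cultures were compared with vehicle cultures, and reduced growth was taken as inhibition.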

[6] = NCI Yeast Anticancer Drug Screen. Data for the mlh1 rad18 strain (AID 175); conditions: S. cerevisiae mlh1 rad18 strain growth inhibition; at 50.0 µM; hits give high values
Method in brief: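 Yeast w/ defined DNA-repair lesions; compound exposure; growth vs vehicle controls → % inhibition.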

Row | Structure (SMILES) | growth inhibition [1] | growth inhibition [2] | growth inhibition [3] | growth inhibition [4] | growth inhibition [5] | growth inhibition [6]
1 | Cc1cccn2nnnc12 | -7.75% | -12.2% | -9.1% | 9% | 1.65% | -10.8%
2 | O=c1c2ccccc2c(=O)n2n1C1C=CC2C1 | -5% | -7.15% | 1.55% | -6.4% | 4.5% | -4.55%
3 | COCOc1c(OC)c(C2(O)C(=O)N(C)c3ccccc32)c(OCOC)c(OC)c1C1(O)C(=O)N(C)c2ccccc21 (centres undefined) | 0.9% | 13.8% | -14.9% | -3.9% | 0% | 15.4%
4 | NC1CCCCCC1 | 2.95% | -7.25% | 0.8% | 3.25% | 8.45% | -2.4%
5 | O=c1c2c3c(sc2nc2n1N=CN(c1ccc(Cl)cc1)C2)CCCC3 | 8.7% | 6% | 7.7% | -5.45% | -4.7% | -32%
6 | COC(=O)/C=C(/C)c1ccccc1 | 1.7% | 2.3% | 0.9% | 5.65% | 1.45% | -3.5%
7 | CCCCCCC(O)CCCCCCCCCCC(=O)OC (centres undefined) | 33.1% | 4.5% | 20.6% | -26.4% | 12.8% | 33.8%
8 | CNC(CC(=O)O)C(=O)O (centres undefined) | -0.4% | -3.95% | -14.6% | -15.1% | 2.5% | -3.05%
9 | CN(C)c1ccc(-c2cccc[n+]2C)cc1 | -12.8% | 12.2% | 3.05% | 3.25% | 0.1% | 25.7%
10 | COc1ccc2ccc3c(CCN(C)C#N)cc4c(c3c2c1OC(C)=O)OCO4 | 11.7% | -2.15% | -8.9% | 6.6% | -0.95% | 0.15%
11 | CC1(C)OC12C=CC1C2C2CCC1C21OC1(C)C (centres undefined) | 8% | 8.7% | -2.85% | 20.1% | -7.3% | -14.6%
12 | O=C1C2ON3c4ccccc4C(=O)C3(c3ccccc3)C2C(=O)N1c1ccccc1 (centres undefined) | -40.9% | -31.3% | -63% | -14.3% | -37% | -49%
13 | CCCN(CCC)S(=O)(=O)c1ccc(NC(=O)OC(CC)c2ccco2)cc1 (centres undefined) | 27.8% | -3.8% | 8% | 7.85% | -5.5% | 8.8%
14 | CCCCC(CCCC)(C(=O)NC)c1ccccc1 | 3.85% | 6.65% | -4.5% | -14.2% | 17.1% | -23.5%
15 | Cc1ncc(CO)c(/C=N\NC(N)=S)c1O | 9.85% | 4.7% | 8.3% | -48.5% | -39.1% | -7.25%
16 | COC(=O)C1=C(c2ccccc2)c2ccc3ccccc3c2C1c1ccccc1 (centres undefined) | 40.1% | -8.25% | 22.9% | 12.4% | 6.15% | 25.2%
17 | CCCCC1NNC(CCCC)NN1 (centres undefined) | 2.8% | -15.2% | -18.8% | -25.8% | -6.3% | -1.4%
18 | CC(=O)OC[C@]1(O)CC[C@@]23CC1C[C@@H]2CCC1C(C)(C)CCC[C@@]13C (some centres undefined) | 81.5% (active) | 41.6% | 64.8% | 71.6% (active) | 67.7% | 64.4%
19 | CCN(CC)c1ccc2cc(-c3nc4ccccc4s3)c(=O)oc2c1 | 12.4% | -18.1% | -9.5% | -3.05% | -11.5% | 4.8%
20 | CCCCCCc1cc2c(C)c(C)c(=O)oc2cc1OCCCOc1cc2oc(=O)c(C)c(C)c2cc1CCCCCC | -17.9% | -24.9% | -12.5% | 35.5% | -11.8% | -46.3%

Row | Structure (SMILES) | growth inhibition [1] | growth inhibition [2] | growth inhibition [3] | growth inhibition [4] | growth inhibition [5] | growth inhibition [6]
21 | Nc1c(O)cccc1C(=O)O | -16.2% | -9.9% | -4.45% | 3.95% | 5.1% | -28.7%
22 | O=C(O)c1ccc2c(c1C(=O)O)C(=O)OC2(c1ccc(O)cc1)c1ccc(O)cc1 | -14.8% | 11.7% | -21.6% | -21.8% | -10.9% | 4.85%
23 | CC(=O)N=C1N(/C=C2\C(=O)Oc3ccccc3C2=O)C(=O)/C(=C/c2ccccc2Cl)N1C | -13.2% | -21.9% | -25.7% | 10.2% | -16.9% | -8.35%
24 | C=C(C)COC1CCCCO1 (centres undefined) | -3.75% | -15.1% | -36.7% | 14.7% | -42.3% | -39.1%
25 | CCC12C=CCN(CCc3c([nH]c4ccccc34)/C=C\1)C2 (centres undefined) | -8.95% | -8.75% | -7.25% | -1.6% | 6.55% | -15.8%
26 | CCOC(=O)C(CO)NC(=O)C[NH-].CCOC(=O)C(CO)NC(=O)C[NH-].[Cl][Pt+2][Cl] (centres undefined) | -12.5% | -8.55% | -17.4% | -34.4% | -3.5% | 12.2%
27 | CC1CCC(C(C)C)C2(C1)OC(CCl)CS2 (centres undefined) | -0.35% | 14.7% | 7.8% | -18.1% | 26.9% | 1.95%
28 | Cc1cc(C)c(C)c(C)c1C | 17.6% | -8.15% | 14.8% | 2.55% | -3.6% | 20.6%
29 | Cn1nc(-c2ccccc2)c(N=[N+]=[N-])cc1=O | -18.1% | 14.6% | -41.3% | -11.9% | -10.9% | -34.6%
30 | O=C(Nc1c(Cl)c(Cl)c2c(c1Cl)Cc1cc(Cl)ccc1-2)C(Cl)Cl | 36.9% | 10.7% | 1.5% | 26.1% | 3.85% | 25.4%
31 | O=C(OC1CCCC1)c1ccccc1 | 5.3% | 9.9% | -26.1% | -29.1% | -10.2% | -2.2%
32 | CCOC(=O)CCN(CCC(=O)OCC)Cc1cc(Cl)c2cccnc2c1O | 99.1% (active) | 98.6% (active) | 99% (active) | 98.5% (active) | 99.3% (active) | 97.8% (active)
33 | CC(C)CCC[C@@H](C)[C@H]1CC[C@H]2[C@@H]3CC=C4C[C@@H](Cl)CC[C@]4(C)[C@H]3CC[C@]12C | -3.75% | -13.8% | -20% | -2.8% | -8.9% | -0.35%
34 | Cc1ccc(S(=O)(=O)NCCN)cc1 | 9.45% | 11.2% | 24.2% | -19.5% | -6.4% | -3.3%
35 | Cc1cnn(-c2ccccc2)[n+]1[O-] | 0.65% | 11.5% | 9.5% | -28.8% | 9.6% | 6.4%
36 | Cc1ccc(/C=C/C(=O)/C=C/c2ccc(C)cc2)cc1 | 9.05% | 9.25% | 15.6% | -2.6% | 23.6% | 18.7%
37 | Cc1ccc(N=C=Nc2ccc(C)cc2)cc1 | 2.65% | 2.65% | -3.05% | -9.75% | 2.85% | -1.5%
38 | COc1ccccc1CC(=O)O | 27.9% | 2.15% | 16.4% | 17.3% | -1.85% | 0.05%
39 | CC/C=C(\C)C(C#N)(CCC)C(=O)OCC (centres undefined) | -1.8% | -34.1% | -20.9% | -0.75% | -25.6% | -31.7%
